# Laboratory results from the supplement of paper PMC8728848.
# The entries come from a sample that favours the strongest signals as a whole.
# B1: CVN-E41G (protein)
# chain: MHHHHHHENLYFQSGNFSQACYNSAIQGSVLTSTCIRTNGGYNTSSIDLNSVIGNVDGSLKWQGSNFIETCRNTQLAGSSELAAECKTRAQQFVSTKINLDDHIAAIDGTLKYE
# Experiments:
# Assay in all cases: glycan array binding signal (z-score within array); higher = stronger binding
# Settings in all cases: glycan notation: IUPAC condensed, linker removed; mutation: E41G
# Fuc(a1-2)Gal(b1-3)GalNAc = molecular target: Fuc(a1-2)Gal(b1-3)GalNAc
# Procedure, shortened: (§1)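 Negative Z-scores can be read as non-binding. The Z-score is calculated within each array and then averaged across arrays of one protein sequence at different concentrations or buffers and across linkers. Arrays, 3228 in all, were curated from the Consortium for Functional Glycomics database and kept only where the protein sequence was available.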
# [1] = molecular target: Fuc(a1-2)Gal(b1-3)GlcNAc(b1-3)GalNAc
# Procedure, shortened: as §1
# [2] = molecular target: Fuc(a1-2)Gal(b1-3)GlcNAc(b1-3)[Fuc(a1-2)Gal(b1-3)GlcNAc(b1-6)]GalNAc
# Procedure, shortened: as §1
# [3] = molecular target: Fuc(a1-2)Gal(b1-3)GlcNAc6S
# Procedure, shortened: as §1
# [4] = molecular target: Fuc(a1-2)Gal(b1-3)[Fuc(a1-4)]GlcNAc
# Procedure, shortened: as §1
# [5] = molecular target: Fuc(a1-2)Gal(b1-4)GlcNAc6S
# Procedure, shortened: as §1
# [6] = molecular target: Fuc(a1-2)Gal(b1-4)[Fuc(a1-3)]GlcNAc(b1-2)[Fuc(a1-2)Gal(b1-4)[Fuc(a1-3)]GlcNAc(b1-4)]Man(a1-3)[Fuc(a1-2)Gal(b1-4)[Fuc(a1-3)]GlcNAc(b1-2)Man(a1-6)]Man(b1-4)GlcNAc(b1-4)GlcNAc
# Procedure, shortened: as §1
# [7] = molecular target: Fuc(a1-2)Gal6S(b1-4)Glc6S
# Procedure, shortened: as §1
# [8] = molecular target: Fuc(a1-2)[Gal(a1-3)]Gal(b1-4)Glc
# Procedure, shortened: as §1
# [9] = molecular target: Fuc(a1-2)[Gal(a1-3)]Gal(b1-4)GlcNAc(b1-2)Man(a1-3)[Fuc(a1-2)[Gal(a1-3)]Gal(b1-4)GlcNAc(b1-2)Man(a1-6)]Man(b1-4)GlcNAc(b1-4)GlcNAc
# Procedure, shortened: as §1
# [10] = molecular target: Fuc(a1-2)[Gal(a1-3)]Gal(b1-4)GlcNAc(b1-3)GalNAc
# Procedure, shortened: as §1
# [11] = molecular target: Fuc(a1-2)[GalNAc(a1-3)]Gal(b1-3)GlcNAc(b1-2)Man(a1-3)[Fuc(a1-2)[GalNAc(a1-3)]Gal(b1-3)GlcNAc(b1-2)Man(a1-6)]Man(b1-4)GlcNAc(b1-4)[Fuc(a1-6)]GlcNAc
# Procedure, shortened: as §1
# [12] = molecular target: Fuc(a1-2)[GalNAc(a1-3)]Gal(b1-4)GlcNAc(b1-3)Gal(b1-4)GlcNAc(b1-3)Gal(b1-4)GlcNAc
# Procedure, shortened: as §1
# Gal(a1-3)Gal(b1-3)GlcNAc = molecular target: Gal(a1-3)Gal(b1-3)GlcNAc
# Procedure, shortened: as §1
# [13] = molecular target: Gal(a1-3)Gal(b1-3)[Fuc(a1-4)]GlcNAc(b1-2)Man(a1-3)[Gal(a1-3)Gal(b1-3)[Fuc(a1-4)]GlcNAc(b1-2)Man(a1-6)]Man(b1-4)GlcNAc(b1-4)GlcNAc
# Procedure, shortened: as §1
# Gal(b1-2)Gal = molecular target: Gal(b1-2)Gal
# Procedure, shortened: as §1
# [14] = molecular target: Gal(b1-3)GalNAc(a1-3)[Fuc(a1-2)]Gal(b1-4)Glc
# Procedure, shortened: as §1
# [15] = molecular target: Gal(b1-3)GlcNAc(b1-2)Man(a1-3)[Gal(b1-3)GlcNAc(b1-2)Man(a1-6)]Man(b1-4)GlcNAc(b1-4)GlcNAc
# Procedure, shortened: as §1
# [16] = molecular target: Gal(b1-3)GlcNAc(b1-2)Man(a1-3)[Gal(b1-3)GlcNAc(b1-2)Man(a1-6)]Man(b1-4)GlcNAc(b1-4)[Fuc(a1-6)]GlcNAc
# Procedure, shortened: as §1
# [17] = molecular target: Gal(b1-3)GlcNAc(b1-3)Gal(b1-3)GlcNAc
# Procedure, shortened: as §1
# [18] = molecular target: Gal(b1-3)GlcNAc(b1-3)Gal(b1-4)GlcNAc(b1-2)[Gal(b1-3)GlcNAc(b1-3)Gal(b1-4)GlcNAc(b1-6)]Man(a1-6)[Gal(b1-3)GlcNAc(b1-3)Gal(b1-4)GlcNAc(b1-2)Man(a1-3)]Man(b1-4)GlcNAc(b1-4)[Fuc(a1-6)]GlcNAc
# Procedure, shortened: as §1
# [19] = molecular target: Gal(b1-3)[Fuc(a1-4)]GlcNAc(b1-3)Gal(b1-4)[Fuc(a1-3)]GlcNAc
# Procedure, shortened: as §1
# [20] = molecular target: Gal(b1-3)[Neu5Ac(b2-6)]GalNAc
# Procedure, shortened: as §1
# [21] = molecular target: Gal(b1-4)GlcNAc(b1-2)Man(a1-3)[Gal(b1-4)GlcNAc(b1-2)Man(a1-6)]Man(b1-4)GlcNAc(b1-4)[Fuc(a1-6)]GlcNAc
# Procedure, shortened: as §1
# [22] = molecular target: Gal(b1-4)GlcNAc(b1-2)[Gal(b1-4)GlcNAc(b1-4)]Man(a1-3)[Gal(b1-4)GlcNAc(b1-2)Man(a1-6)]Man(b1-4)GlcNAc(b1-4)GlcNAc
# Procedure, shortened: as §1
# [23] = molecular target: Gal(b1-4)GlcNAc(b1-3)Gal(b1-4)GlcNAc(b1-3)Gal(b1-4)GlcNAc(b1-3)Gal(b1-4)GlcNAc(b1-2)[Gal(b1-4)GlcNAc(b1-3)Gal(b1-4)GlcNAc(b1-3)Gal(b1-4)GlcNAc(b1-3)Gal(b1-4)GlcNAc(b1-6)]Man(a1-6)[Gal(b1-4)GlcNAc(b1-3)Gal(b1-4)GlcNAc(b1-3)Gal(b1-4)GlcNAc(b1-3)Gal(b1-4)GlcNAc(b1-2)Man(a1-3)]Man(b1-4)GlcNAc(b1-4)[Fuc(a1-6)]GlcNAc
# Procedure, shortened: as §1
# [24] = molecular target: Gal(b1-4)GlcNAc(b1-3)Gal(b1-4)[Fuc(a1-3)]GlcNAc(b1-3)Gal(b1-4)[Fuc(a1-3)]GlcNAc
# Procedure, shortened: as §1
binder,measurement,setting,value
B1,glycan array binding signal (z-score),Fuc(a1-2)Gal(b1-3)GalNAc,-0.178
same,glycan array binding signal (z-score),[1],-0.168
same,glycan array binding signal (z-score),[2],-0.093
same,glycan array binding signal (z-score),[3],-0.182
same,glycan array binding signal (z-score),[4],-0.157
same,glycan array binding signal (z-score),[5],-0.144
same,glycan array binding signal (z-score),[6],0.014
same,glycan array binding signal (z-score),[7],-0.023
same,glycan array binding signal (z-score),[8],-0.166
same,glycan array binding signal (z-score),[9],-0.122
same,glycan array binding signal (z-score),[10],-0.189
same,glycan array binding signal (z-score),[11],0.532
same,glycan array binding signal (z-score),[12],-0.163
same,glycan array binding signal (z-score),Gal(a1-3)Gal(b1-3)GlcNAc,-0.138
same,glycan array binding signal (z-score),[13],1
same,glycan array binding signal (z-score),Gal(b1-2)Gal,-0.147
same,glycan array binding signal (z-score),[14],-0.175
same,glycan array binding signal (z-score),[15],0.069
same,glycan array binding signal (z-score),[16],-0.141
same,glycan array binding signal (z-score),[17],-0.13
same,glycan array binding signal (z-score),[18],1.02
same,glycan array binding signal (z-score),[19],-0.151
same,glycan array binding signal (z-score),[20],-0.158
same,glycan array binding signal (z-score),[21],-0.15
same,glycan array binding signal (z-score),[22],-0.165
same,glycan array binding signal (z-score),[23],-0.125
same,glycan array binding signal (z-score),[24],-0.099
